Compound activity deposited in PubChem by National Center for Advancing Translational Sciences (NCATS).
Shiga inhibitor: Shiga toxin inhibition. Vero cells, Shiga toxin protein synthesis inhibition reporter. inhibition, % at 38.7 µM. 9.2% of 290,000 active; in the data active = inhibition mostly above about 28%, no sharp cut-off; inactive = mostly below about 43%; also: 0% is about no effect
NS1 function inh: inhibitors of influenza NS1 protein function; 0.4% of 270,000 active; Potency, µM (doses to about 46.1 µM), inactives show at the highest dose activity, positive = more growth; AID 2326; calls by dose curve; also: potency is read from the fitted curve at half-maximal effect; actives are rising curves; nearly all actives have a fitted effect of over 50% in size
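OD600 was taken as the measure of yeast growth restored by compound in an NS1-expressing S. cerevisiae strain. Cells had been washed out of glucose medium and diluted 1:100 into galactose -URA medium, pH 6.0.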
FBPA Giardia inh: inhibitors of Giardia lamblia fructose-1,6-bisphosphate aldolase; 0.71% of 290,000 active; Potency, µM (titrated, usually from 59.6 µM), inactives show at the highest dose activity, negative = inhibition, usual class: inhibitors; A8B2U2; purified Giardia FBPA; also: potency is read from the fitted curve at half-maximal effect; % is scaled to controls: 0 for no effect and ±100 for the full control effect; nearly all actives have a fitted effect of over 55% in size
Target sequence (A8B2U2 whole entry, looked up): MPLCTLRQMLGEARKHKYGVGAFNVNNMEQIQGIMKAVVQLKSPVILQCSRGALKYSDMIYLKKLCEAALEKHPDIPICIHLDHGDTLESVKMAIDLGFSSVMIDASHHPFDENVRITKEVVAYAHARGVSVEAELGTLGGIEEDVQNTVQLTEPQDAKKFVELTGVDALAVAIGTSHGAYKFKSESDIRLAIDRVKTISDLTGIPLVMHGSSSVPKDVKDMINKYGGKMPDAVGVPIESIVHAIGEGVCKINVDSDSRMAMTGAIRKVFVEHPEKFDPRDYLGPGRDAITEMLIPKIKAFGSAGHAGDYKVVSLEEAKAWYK
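Giardia FBPA (40 nM reagent) was preincubated 10 min at RT with compound (up to 57.5 uM final), then substrate plus GAPDH/TPI/NAD/arsenate coupling system with diaphorase/resazurin was added; resorufin fluorescence (525/598 nm) was read after 20 min.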
CHX counter: counter-screen hit for Shiga toxin inhibitors, cycloheximide. cell reporter, cycloheximide protein synthesis inhibition counterscreen. max response, %. 12% of 300,000 active; in the data active = max response mostly above about 13%, no sharp cut-off; inactive = mostly below about 14%; also: read at 38.3 µM for the half of the compounds with a filed dose; 0% is about no effect
LmPK inhibitor: inhibitors of Leishmania mexicana pyruvate kinase. Q27686. Potency, µM (highest dose often 57.5 µM), without a hit: at the top dose activity change, negative = inhibition, hits mostly inhibitors. AID 1721. purified LmPK, Kinase-Glo ATP luminescence, 1 h. 0.37% of 290,000 active; also: potency is read from the fitted curve at half-maximal effect; % is scaled to controls: 0 for no effect and ±100 for the full control effect
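Screened at intermediate enzyme activity to detect both inhibitors and activators: LmPK at 0.1 nM, with a 0.5 nM enzyme column as activation reference. PEP 0.5 mM, ADP 0.1 mM; ATP detected by luminescence after 1 h.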
An asterisk follows results filed as active; i = inactive; ? = inconclusive; . = not tested or not shown; [ ] = remark or other dose. Shown are actives, neighbours in structure and some others; about 14% of the full set was active somewhere. Unless noted, calls follow the shape of the dose curve; as a rule, active = well fitted curve in the direction sought with a large enough effect; inconclusive = small, poorly fitted or top-dose-only effect, or another doubt; inactive = no such curve, though single readings can be large; an effect the other way counts as inactive or inconclusive.

SMILES	Shiga inhibitor	NS1 function inh	FBPA Giardia inh	CHX counter	LmPK inhibitor
CC(C)(C)[C@@H](O)C(Cc1ccc(Cl)cc1)n1cncn1 (stereo partly specified)	-1	.	5%	0	.
CC(Sc1nnc(-c2ccccc2Br)o1)C(=O)N1CCOCC1 (stereo unspecified)	35	-4%	4%	12	1%
CSc1cccc(NC(=O)N2CCCC(CNS(=O)(=O)Cc3ccccc3)C2)c1 (stereo unspecified)	-11	-4%	4%	-1	0%
C[C@H](OP(=O)(O)O)[C@H](N)C(=O)O	.	0%	.	.	.
Cc1ccc2c(=O)c3ccccc3n(CCCN)c2c1C	-8	.	?	-3	.
O=C(Nc1ccccc1)N1CCCC(CNS(=O)(=O)Cc2ccccc2)C1 (stereo unspecified)	10	-4%	0%	13*	-1%
Cc1cc(OCC(=O)N2CCCN(C)CC2)ccc1Cl	-16	6%	.	16*	-5%
O=C(Nc1ccc(S(=O)(=O)Nc2ccccc2F)cc1)N1CCCCC1	-11	25%	.	16	-9%
C#CCCCO/N=C1/[C@H]2O[C@@H]2[C@@H](O)[C@H]2[C@H]1CCn1c(=O)n(Cc3cc4c(cc3Cl)OCO4)c(=O)n12	.	.	0%[12.9 µM]	.	.
CC(Oc1ccccc1)C(=O)N(CCC1=CCCCC1)c1c(N)n(Cc2ccccc2)c(=O)[nH]c1=O (stereo unspecified)	-5	5%	.	-2	-6%
COc1ccc(C(=O)NN=C(Cc2ccccc2)Cc2ccccc2)cc1OC	11	5%	1%	0	-2%
COc1ccc(NC(=O)c2ccc(C)cc2)cc1	.	-30%	-8%	38*	-9%
COC(=O)[C@@H](NCc1cccc(CN([C@H](C(=O)OC)C(C)C)S(C)(=O)=O)c1)C(C)C	-1	1%	-9%	1	-3%
CCOC(=O)c1c(C)[nH]c(C)c1S(=O)(=O)N(C)CC(=O)Nc1cccc(C)n1	4	8%	.	4	0%
Cc1ccc(CS(=O)Cc2ccc(C(=O)NCc3ccccc3Br)o2)cc1 (stereo unspecified)	1	8%	-7%	-2	5%
CCn1c2ccccc2c2nnc(NCCCO)nc21	.	0%	.	.	.
COc1ccc(/C=N/Nc2ccc(C(=O)O)cc2)c(OC)c1OC	80*	-2%	-3%	47*	1%
NC(=S)N/N=C/c1ccccc1O	-1	-8%	8%	1	0%
O=C(Nc1cccnc1Cl)c1ccc(Cl)cc1	70*	-4%	-1%	36*	-1%
Cc1cc(C(=O)COC(=O)c2ccc[nH]c2=O)c(C)n1C1CC1	58*	6%	1%	27*	1%
Cc1ccccc1-n1ncc2c1CC(C)(C)CC2NC(=O)CN1CCCC1=O (stereo unspecified)	-8	4%	.	-2	-5%
COC(=O)c1cccc(NC(=O)c2ccccc2)c1	50*	-43%	-1%	29*	-11%
Cc1cc(C2=NNC(=NC3CC3)SC2)c(C)n1-c1ccccc1	-6	27%	1%	-1	?
CCN(CC)S(=O)(=O)c1ccc2nc(NC(=O)c3ccco3)sc2c1	78*	.	15%	29*	2%
Cc1ccc(NC(=O)CNC(=O)c2ccco2)cc1Cl	36	6%	6%	22*	2%
SMILES	Shiga inhibitor	NS1 function inh	FBPA Giardia inh	CHX counter	LmPK inhibitor
CC1CCN(C(=S)SCc2nc(N)nc(Nc3ccccc3)n2)CC1	35*	-3%	-4%	25*	-4%
FC(F)(F)c1cc(CN2CC3(CCNCC3)C2)cc(C(F)(F)F)c1	.	.	3%	.	.
Cc1cc(/C=C2/SC(=O)NC2=O)c(C)n1-c1ccc(N2CCOCC2)cc1	24	5%	-24%	8	-1%
COc1ccc(OCc2cc(C(=O)N(C)Cc3cnccn3)no2)c(Cl)c1	78*	-1%	-2%	46*	2%
Cc1cc(NC(=O)c2cccs2)no1	57*	4%	3%	33*	-12%
CC(C)NC(=O)c1ccccc1NC(=O)C1COc2ccccc2O1 (stereo unspecified)	14	-1%	0%	-5	5%
COc1ccccc1NC(=O)C1=C(C)NC(=O)NC1c1ccccc1[N+](=O)[O-] (stereo unspecified)	45*	.	?	30*	0%
CCOC(=O)C1=C(N)OC2=C(C(=O)CCC2)C1c1ccc(C)s1 (stereo unspecified)	80*	-7%	-15%	44*	-2%
CCc1nnc(NC(=O)CSCc2cc(=O)n3nc(C)sc3n2)s1	-5	-1%	.	-13	-11%
